According to PubChem BioAssay (NCI):
This is part of a sample that, as a whole, favours compounds with a hit. Of some 83,000 tested, about 20% had one in any assay.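 Percent growth is the endpoint: 0 to 100 indicates growth inhibition (40 means 60% inhibition), 0 means no net growth, and negative values indicate cell death.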 A number with no mark means an inactive call. The source made the active and inactive calls. Rule for the calls: active = growth percent below 10; inactive = the rest.

Test system: HL-60(TB) leukemia
Experiment: NCI-60 one-dose screen, 48 h (100 = growth as untreated, 0 = no growth, -100 = all killed)
Conditions: 10 µM unless noted

Row | Structure (SMILES) | growth
1 | COc1ccc(C(c2cc(OC)c(OC)c(OC)c2)N2CCCC2)cc1 (stereo not given) | 35.5%
2 | O=C1OCC2=C1C(c1cccc(C(F)(F)F)c1)c1cc3c(cc1N2CCO)OCCO3 (stereo not given) | -29.5% (active)
3 | O=C(Nc1ccc(Oc2ccc(Nc3nc4ccccc4s3)cc2)cc1)Nc1ccc(Cl)c(C(F)(F)F)c1 | -19.3% (active)
4 | OC(c1cccc(C(F)(F)F)c1)c1cnccc1NC1CCCCC1 (stereo not given) | 45.3%
5 | COc1cc(/C=C/C(=O)CC(=O)/C=C/c2ccc(O)c(OC)c2)ccc1O | 0.358% (active)
6 | COc1ccc(CNc2ccc3nc(CCC4CCCCC4)[nH]c3c2)cc1 | 54.8%
7 | Nc1c(C(=O)Nc2cccc(Cl)c2)sc2nc3c(cc12)CCCC3 | 78.8%
8 | NC(N)=N/N=C(\N=Nc1ccccc1)c1ccc(Cl)cc1 | -8.35% (active)
9 | Cc1cc2c(cc1C)[n+](Cc1ccc3ccccc3c1)cn2Cc1ccc2ccccc2c1 | -60% (active)
10 | O=C(O)CCCCNC(=O)c1ccccc1 | 101%
11 | CSc1nc(-c2ccco2)c(C#N)c(=O)n1C | 95.9%
12 | Cc1ccc2oc3nc(C)c(C(=O)NCc4ccccc4)cc3c(=O)c2c1 | 73.4%
13 | O=C(Nc1ccccc1O)c1ccc(CNc2ccnc(C(F)(F)F)c2)cc1 | -32.9% (active)
14 | OC(c1cc2cc(Br)ccc2c2cc(Br)ccc12)C1CCCCN1 (stereo not given) | -61.8% (active)
15 | Oc1ccc(N=Cc2ccccc2)cc1 | 0.519% (active)
16 | CCCNc1nc2ccccc2c2c(=O)c3cccc(Cl)c3sc12 | 108%
17 | CN1C(=O)C(=Cc2coc3ccc(Br)cc3c2=O)C(=O)N(C)C1=O | 111%
18 | O=C1C=C(O)C(=O)C(CC2=C(O)C(=O)C=C(O)C2=O)=C1O | 102%
19 | Cc1cc(C2=NNC(=O)Cc3cc4c(cc32)OCCO4)cc(C)c1N | 21.6%
20 | O=C(N=Nc1c(O)[nH]c2ccc(Br)cc12)c1cc(-c2ccccc2)on1 | 84.9%
21 | O=C1/C(=C\c2ccc(F)cc2)CN(C(=O)c2ccccc2F)C/C1=C\c1ccc(F)cc1 | -4.26% (active)
22 | N#Cc1c(-c2ccccc2)nc2c(c(-c3ccc(Cl)cc3)nn2-c2ccccc2)c1-c1ccc([N+](=O)[O-])cc1 | 103%
23 | N#Cc1c(-c2ccc(Cl)cc2)nc(NCCO)[nH]c1=O | 102%
24 | COc1ccc(C2CC(c3ccc(-c4ccccc4)cc3)=NN2c2ccc(S(N)(=O)=O)cc2)cc1 (stereo not given) | 69.4%
25 | Cc1cc(C2(c3cc(C)c(O)cc3C)OS(=O)(=O)c3ccccc32)c(C)cc1O | 87.8%
